The record followed here is PubChem BioAssay (NCATS).

Results filed as inconclusive are left out. Values without a mark were called inactive. Calls of active or inactive are those of the source. Calls come from the whole dose curve; as a rule, active = well fitted curve in the direction sought with a large enough effect; inconclusive = small, poorly fitted or top-dose-only effect, or another doubt; inactive = no such curve, though single readings can be large; an effect the other way counts as inactive or inconclusive.

As a reminder, the viability is a read-out of living cells in per cent, often relative to untreated cells.

Experiment [1] is described as follows: BET inhibitor-based combinations targeting novel dependencies in MECOM-rearranged (r) AML: SET-2 cell line (AID 2202231).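 For viability: plate controls were DMSO treated cells for no effect and wells without cells for full effect.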 Note: nearly all actives have a fitted effect of over 35% in size. The settings on record: SET-2 AML cells viability, CellTiter-Glo luminescence, 48 h; viability: hits give low values, concentration not given here. The method in brief: (§1)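 AML cell lines seeded at 500 cells/well, treated with 11-point dose curves for 48 h. Viability by CellTiter-Glo luminescence, normalised to DMSO and empty wells; activity expressed as AUC and per-cell-line Z-transformed AUC.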

Experiment [2] in a line: BET inhibitor-based combinations targeting novel dependencies in MECOM-rearranged (r) AML: OCI-AML3 cell line (AID 2202232). Note: nearly all actives have a fitted effect of over 35% in size. The following applies: CellTiter-Glo luminescence, 48 h; Potency: OCI-AML3 viability; series mostly up to 46 µM. In short, it runs like this:
as §1
For orientation: ATP-based viability assays read luminescence as a measure of living cells.

Experiment [3] in a line: BET inhibitor-based combinations targeting novel dependencies in MECOM-rearranged (r) AML: MV-4-11 cell line (AID 2202233). Note: nearly all actives have a fitted effect of over 45% in size. The following applies: MV-4-11 AML viability, CellTiter-Glo luminescence, 48 h; series mostly up to 46 µM. In short, it runs like this:
(§2)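 Cells at 500/well were exposed for 48 hr to MIPE v5.0 drugs as 11-point dose curves. Viability was read by CellTiter-Glo luminescence and normalized to DMSO and empty-well controls. Activity was expressed as AUC and per-cell-line Z-AUC.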

Experiment [4] in a line: BET inhibitor-based combinations targeting novel dependencies in MECOM-rearranged (r) AML: UCSD-AML1 cell line (AID 2202235). Note: nearly all actives have a fitted effect of over 40% in size. The settings on record: UCSD-AML1 AML cells viability, CellTiter-Glo, 48 h; series mostly up to 46 µM. In short, it runs like this: as §2
The nature of experiment [5]: BET inhibitor-based combinations targeting novel dependencies in MECOM-rearranged (r) AML: AML-191 cell line (AID 2202236; note: nearly all actives have a fitted effect of over 35% in size). The following applies: AML-191 viability, CellTiter-Glo luminescence, 48 h; series mostly up to 46 µM. The method in brief:
as §1

Experiment [6] is described as follows: BET inhibitor-based combinations targeting novel dependencies in MECOM-rearranged (r) AML: AML-194 cell line (AID 2202237; note: nearly all actives have a fitted effect of over 40% in size). The following applies: AML-194 (MECOM-r AML) viability, CellTiter-Glo, 48 h; series mostly up to 46 µM. In short, it runs like this: as §1
A short description of experiment [7]: BET inhibitor-based combinations targeting novel dependencies in MECOM-rearranged (r) AML: HNT-34 cell line (AID 2202234). Note: nearly all actives have a fitted effect of over 35% in size. The settings on record: HNT-34 AML viability, CellTiter-Glo luminescence, 48 h; series mostly up to 46 µM. In short, it runs like this: as §2
Potency is the fitted concentration of half-maximal effect.

As for `CN(C)C/C=C/C(=O)Nc1ccc(C(=O)N2CCC[C@@H](Nc3ncc(Cl)c(-c4c[nH]c5ccccc45)n3)C2)cc1`, the Potency in experiment [1] is 5.9 µM (active); in experiment [2] it was 372 nM (active); in experiment [3] it was 235 nM (active); in experiment [4], 468 nM (active); in experiment [5] it was 2.35 µM (active); in experiment [6], 1.66 µM (active).

For `Cc1ccc(C(=O)N(CCCN)[C@@H](c2nc3cc(Cl)ccc3c(=O)n2Cc2ccccc2)C(C)C)cc1`, the Potency in experiment [1] is 0.105 µM (active); in experiment [2], 29.5 nM (active); in experiment [3], 41.7 nM (active); in experiment [4], 26.3 nM (active); in experiment [5], 0.0417 µM (active); in experiment [6], 0.0468 µM (active).

As to `Cc1ccc(C(=O)OCc2ccc([C@@H](CN)C(=O)Nc3ccc4cnccc4c3)cc2)c(C)c1`, the Potency was 14.4 µM (active) in experiment [1]; 8110 nM (active) in experiment [2]; 3230 nM (active) in experiment [3]; 14400 nM (active) in experiment [4]; 9.1 µM (active) in experiment [5]; 8.11 µM (active) in experiment [6].

As for `CCCc1nc(C)c2c(=O)[nH]c(-c3cc(S(=O)(=O)N4CCN(CC)CC4)ccc3OCC)nn12`, the viability in experiment [1] is 114%. In experiment [2], the Potency was 3720 nM (active). For the same molecule, the Potency result in experiment [3], in experiment [4], in experiment [5] and in experiment [6] was “inactive” throughout.

As for `CC[C@]12C=CCN3CC[C@@]4(c5cc([C@@]6(C(=O)OC)CC7C[C@@H](C(C)(F)F)CN(Cc8c6[nH]c6ccccc86)C7)c(OC)cc5N(C)[C@H]4[C@@](O)(C(=O)OC)[C@@H]1OC(C)=O)[C@@H]32` (stereo not given in full), the Potency in experiment [1] is 1.66 µM (active); in experiment [2], 296 nM (active); in experiment [3] it was 417 nM (active); in experiment [4], 468 nM (active); in experiment [5] it was 0.372 µM (active); in experiment [6], 0.332 µM (active).

As to `CC(=O)NCC(=O)N1[C@@H]2CC[C@H]1c1ccc(Nc3ncc(C(F)(F)F)c(NC4CCC4)n3)cc12`, the Potency in experiment [1] was 4.17 µM (active); in experiment [2] it was 14800 nM (active); in experiment [3] it was 41.7 nM (active); in experiment [4] it was 934 nM (active); in experiment [5], 0.833 µM (active); in experiment [6], 0.662 µM (active).

Take `CC#CC(=O)N1CC[C@@H](n2c(=O)n(-c3ccc(Oc4ccccc4)cc3)c3c(N)ncnc32)C1`: the viability in experiment [1] was 83.2%. Further, the Potency entry in experiment [2], in experiment [4] and in experiment [6] was “inactive” throughout. The Potency in experiment [3] is 10500 nM (active).

With `CC(C)[C@H]1C(=O)N[C@@H](CCCN=C(N)N)C(=O)NCC(=O)N[C@@H](CC(=O)O)C(=O)N[C@H](Cc2ccccc2)C(=O)N1C`, the viability in experiment [1] was 124%. Besides, the Potency entry in experiment [2], in experiment [3], in experiment [4], in experiment [5] and in experiment [6] was “inactive” in each case.

As for `c1ccc2[nH]c(-c3cscn3)nc2c1`, in experiment [1], the viability was 111%. Moreover, the Potency entry in experiment [2], in experiment [3] and in experiment [4] was “inactive” throughout. In addition, the Potency in experiment [5] and in experiment [6] was 18.6 µM (active) each time.

`O=C(/C=C/c1cccnc1)NCCCCC1CCN(C(=O)c2ccccc2)CC1`: in experiment [1], the viability was 119%. Moreover, the Potency in experiment [2] was 4.2 nM (active); in experiment [3], 20.9 nM (active); in experiment [4], 8.3 nM (active); in experiment [5] it was 0.0059 µM (active). Further, in experiment [6], the Potency result is “inactive”.

On to `COc1ccc(C(=O)N2CCN(c3ccc4c(c3)CCC(=O)N4)CC2)cc1OC`, for which, in experiment [1], the viability was 105%. Besides, the Potency entry in experiment [2], in experiment [3], in experiment [4], in experiment [5] and in experiment [6] was “inactive” each time.

As to `CCC[C@H](Nc1nc(-c2ccc(NC(=O)NCC)c(OC)c2)ncc1C)c1cccnc1`, the Potency in experiment [1] was 0.118 µM (active); in experiment [2], 105 nM (active); in experiment [3], 52.5 nM (active); in experiment [4] it was 132 nM (active); in experiment [5] it was 0.105 µM (active); in experiment [6], 0.105 µM (active).

Consider `CCN(CC)CCNC(=O)c1c(C)[nH]c(/C=C2/C(=O)Nc3ccc(-c4csc(-c5ccccc5)n4)cc32)c1C`, for which the Potency is 9.34 µM (active) in experiment [1]; 18600 nM (active) in experiment [2]; 1180 nM (active) in experiment [3]; 9340 nM (active) in experiment [4]; 7.42 µM (active) in experiment [5]; 7.42 µM (active) in experiment [6].

Take `O=C(/C=C/c1ccc2ccc(C(F)(F)F)cc2n1)c1ccncc1`: the Potency in experiment [1] was 2.63 µM (active); in experiment [2] it was 1860 nM (active); in experiment [7] it was 1.32 µM (active); in experiment [4] it was 1660 nM (active); in experiment [5] it was 1.86 µM (active); in experiment [6] it was 2.35 µM (active).

For the molecule `Cc1c(CN2CCC(Nc3ncnc4sc(CC(F)(F)F)cc34)CC2)ccc2c1cc(C#N)n2Cc1cn[nH]c1`, the Potency in experiment [1] is 3.32 µM (active); in experiment [2], 13200 nM (active); in experiment [7] it was 16.6 µM (active); in experiment [4], 16600 nM (active); in experiment [5], 18.6 µM (active); in experiment [6], 20.9 µM (active).

On to `CS[C@H]1SC[C@@H]2C(=O)N(C)[C@H](C(C)C)C(=O)OC[C@H](NC(=O)c3cnc4ccccc4n3)C(=O)N[C@H](C)C(=O)N(C)[C@H]1C(=O)N(C)[C@H](C(C)C)C(=O)OC[C@H](NC(=O)c1cnc3ccccc3n1)C(=O)N[C@H](C)C(=O)N2C`, for which the Potency in experiment [1] is 0.0148 µM (active); in experiment [2], 4.7 nM (active); in experiment [7] it was 0.0066 µM (active); in experiment [4] it was 5.3 nM (active); in experiment [5], 0.0132 µM (active); in experiment [6] it was 0.0132 µM (active).
